For part of these data: Entries with a potency or affinity are not part of this list.
What was measured:
[1] = system: Staphylococcus aureus; test: Antibacterial activity against Staphylococcus aureus MRSA ATCC 43300 (CO-ADD:GP_020); MIC in CAMBH media using NBS plates, by Resazurin F(560/590); assay type: functional; settings: Concentration 20 uM, ASSAY_TEST Inhibition of Bacterial Growth, detection method Resazurin, Fluorescence (ex560/em590), MEDIA CAMHB, plate type 384well, CORNING #3640, time 18 hr
[2] = system: Acinetobacter baumannii; test: Antibacterial activity against Acinetobacter baumannii ATCC 19606 (CO-ADD:GN_034); MIC in CAMBH media using NBS plates, by Resazurin F(560/590); assay type: functional; settings: Concentration 20 uM, ASSAY_TEST Inhibition of Bacterial Growth, detection method Resazurin, Fluorescence (ex560/em590), MEDIA CAMHB, plate type 384well, CORNING #3640, time 18 hr
[3] = system: Escherichia coli; test: Antibacterial activity against Escherichia coli ATCC 25922 (CO-ADD:GN_001); MIC in CAMBH media using NBS plates, by Resazurin F(560/590); assay type: functional; settings: Concentration 20 uM, ASSAY_TEST Inhibition of Bacterial Growth, detection method Resazurin, Fluorescence (ex560/em590), MEDIA CAMHB, plate type 384well, CORNING #3640, time 18 hr
[4] = system: Klebsiella pneumoniae; settings: Concentration 20 uM; ASSAY_TEST Inhibition of Bacterial Growth; detection method Absorption (OD600); MEDIA CAMHB; plate type 384well; NBS; CORNING #3640; time 18 hr
[5] = system: Candida albicans; settings: 20 µM
[6] = system: Cryptococcus neoformans; settings: Concentration 20 uM; ASSAY_TEST Inhibition of Fungal Growth; detection method Resazurin; Absorption (OD600-OD570); plate type 384well; NBS; CORNING #3640

Structure (SMILES) | Inhibition [1] [%] | Inhibition [2] [%] | Inhibition [3] [%] | Inhibition [4] [%] | Inhibition [5] [%] | Inhibition [6] [%]
CC1CC(C)(C)C2=NCCN21 (stereo unspecified) | 12.73 | -16.85 | 7.35 | 11.7 | 5.23 | -11
CCOC(=O)CCCN(c1[nH]c(C)c(C)c1C#N)S(=O)(=O)c1ccc(C)cc1 | 20.71 | -4.29 | 15.68 | 14.1 | -2.66 | -4.37
Cc1ccc(NC(=O)NNC(=O)CSC2CCc3ccccc32)c(C)c1 (stereo unspecified) | 19.06 | 5.57 | 0.84 | 5.08 | 2.67 | -10.98
CCCCCC(=O)N1CCCC1 | 12.42 | -13.64 | 4.47 | 10.8 | 0.29 | -1.54
C(COC1CC2CC1C1C2CC2OC21)OC1CC2CC1C1C2CC2OC21 (stereo unspecified) | 7.31 | 15 | 5.47 | 11.14 | -1.79 | -10.71
Oc1ccccc1-c1nc2c3ccccc3c3ccccc3c2[nH]1 | 17.7 | 0.13 | 3.46 | 14.09 | 6.21 | -5.55
CC(=O)/C=C(\C)Nc1ccccc1O | 8.26 | -10.28 | 7.16 | 26.72 | 1.01 | 2.5
O=C(/C=C/C(=O)N1CCc2ccccc2C1)N1CCc2ccccc2C1 | 0.65 | -9.4 | -3.52 | 3.56 | 7.97 | -10.59
CC(=O)NC1=C/C(=C\[N+](=O)[O-])C=C1O | -1.13 | 0.39 | 10.35 | 11.59 | 0.53 | -2.2
COc1ccc(-c2cc(-c3ccccc3)c(-c3ccccc3)nn2)cc1 | -3.16 | 8.32 | 6.8 | -1.34 | 2.55 | -12.46
CCOCc1cc(O)nc(SC)n1 | 12.32 | -13.24 | 14.73 | 11.3 | -0.55 | -4.91
COc1cc(OC)c2c(=O)cc(-c3cccnc3)oc2c1 | 13.2 | 11.57 | -0.96 | 9.22 | 2.37 | -8.93
CCC(C)NC(=O)CC(C)C (stereo unspecified) | 6.08 | -12.68 | 19.94 | 15.35 | -0.68 | -12.52
Cc1ccc(C)c(C(=O)CCC(=O)O)c1 | 9.56 | 8.73 | 0.68 | 19.18 | 8 | -5.46
NC(=O)SCC(=O)Nc1ccccc1C(=O)O | 2.18 | 6.48 | -0.39 | 23.65 | 9.98 | -3.81
CC(C1=C(CCN(C)C)Cc2ccccc21)c1ccccn1.O=C(O)/C=C\C(=O)O (stereo unspecified) [DIMETHINDENE MALEATE] | 21.63 | -11.43 | 16.27 | 18.33 | 1.91 | -1.76
Nc1cnc(Nc2ccc(Br)cc2)nc1N.O=S(=O)(O)O | 3.44 | 7.82 | -16.03 | 6.45 | 3.46 | 6.23
CC(=O)CC[N+](C)(C)C.[I-] | 1.22 | -9.05 | 1.86 | 4.32 | 4.03 | -9.72
COC(=O)c1ccc(Cn2cnc3c(Cl)ncnc32)cc1 | -16.45 | 0.57 | -10.62 | 2.87 | -1.99 | 15.29
Cc1cccnc1NC(=O)c1csnn1 | 5.73 | -12.69 | 4.7 | 9.01 | -1.09 | -4.1
O=C(c1ccccc1)c1ccccc1C(=O)c1ccccc1 | 16.85 | 12.71 | 4.94 | 16.03 | 2.49 | -5.73
Cn1c(N)c(/N=N/c2ccc(S(N)(=O)=O)cc2)c(=O)n(C)c1=O | 19.52 | 4.45 | 15.26 | 20.82 | 2.91 | -0.3
Nc1nc(Cl)cc(Nc2ccccc2Cl)n1 | 12.37 | 13.94 | -7.98 | 12.81 | 7.79 | 1.11

Structure (SMILES) | Inhibition [1] [%] | Inhibition [2] [%] | Inhibition [3] [%] | Inhibition [4] [%] | Inhibition [5] [%] | Inhibition [6] [%]
O=C1c2ccccc2NC(c2cc(Cl)cc(Cl)c2O)N1CCc1ccccn1 (stereo unspecified) | 27.48 | -1.5 | 9.13 | 12.19 | 2.81 | -0.4
CCc1noc2cc(-c3ccccc3)n(C)c(=O)c12 | -11.16 | 2.9 | -6.9 | 8.09 | 1.75 | -7.67
CCOc1nsc(OCC)n1 | 10.98 | -19.84 | 11.82 | -1.83 | 5.3 | -10.38
CC(=O)Nc1nc(C)c(CCC2OCCO2)c(O)n1 | 4.85 | 12.66 | -15.79 | 16.29 | 5.32 | 22
O=C1CSCc2nc3ccccc3n21 | 4.29 | -8.34 | 5.14 | 18.88 | 1.65 | -7.32
N#C/C(=C\c1ccc(C#N)cc1)C(=O)c1ccccc1 | -10.06 | -6.48 | 6.05 | 15.1 | 8.77 | -10.85
N=C(N)Nc1nc2cc([N+](=O)[O-])ccc2[nH]1 | 9.17 | -6.93 | 5.92 | 26.99 | -2.1 | -6.56
Cc1cc(C)c2c(SC(C)C)nc(N)nc2n1 | -0.52 | -6.63 | 2.33 | 4.23 | 0.54 | -10.66
COC(=O)Cc1[nH]c(Cl)nc1C(N)=O | -16.49 | -11.06 | -2.69 | 2.53 | 1.21 | 7.24
Nc1ncncc1-c1ccc2ccccc2c1 | 8.62 | 6.7 | 0.44 | 17.13 | 5.79 | -7.84
Oc1cc(CNC2CCCCC2)c(O)cc1CNC1CCCCC1 | 1.43 | -9.92 | 2.36 | 11.38 | 5.97 | -6.29
Brc1ccc(/N=N/c2ccc3ccccc3n2)cc1 | 10.21 | 4.06 | -16.68 | 5.4 | 5.16 | 43.68
O=C(NC(=S)Nc1cccc(O)c1)c1ccco1 | 2.34 | -0.89 | 12.02 | -1.93 | 0.31 | -18.75
CNC(=O)OCN1C(=O)C2CC=CCC2C1=O (stereo unspecified) | 7.25 | -15.92 | 10 | 2.19 | -1.86 | -13.88
CCC1=[N+]([O-])[N+]([O-])=C(c2ccccc2)/C1=N/O | 10.92 | 10.01 | -4.02 | 8.43 | 7.14 | -1.35
O=C(c1ccccc1)c1ccc(Sc2ccc([N+](=O)[O-])cc2)cc1 | 11.06 | -8.42 | 1.44 | 19.14 | 2.18 | -2.51
NC(=O)Nc1n[nH]c(-c2ccccc2)n1 | -5.91 | -11.11 | -7.81 | 2.72 | 1.88 | 1.04
Oc1ccccc1-c1nnco1 [FENADIAZOLE] | 4.3 | -3.75 | 4.12 | 8.02 | 0.92 | -7.26
Clc1cc2c(c(CSc3nc4ccccc4n4cccc34)c1)OCOC2 | 18.29 | 11.44 | -3.64 | 3.77 | 0.34 | 2.56
c1ccc(-n2nnnc2-c2cccc3ccccc23)cc1 | 11.74 | 8.55 | -5.59 | 3.86 | 8.07 | -9.54
COc1cc2c(NCCCCCO)ncnc2c(OC)c1OC | 13.68 | 10.53 | 6.4 | 13.53 | 0.91 | -4.07
O=C1OCC/C1=C\OCCCO/C=C1\CCOC1=O | -12.85 | -4.57 | -5.06 | 8.79 | -0.38 | -11.43
O=[N+]([O-])c1cc2cccnc2c2ncccc12 | -17.5 | -9.82 | 9.62 | 9.1 | 0.77 | -9.49
